Laboratory results from PubChem BioAssay (NCI).
About 83,000 compounds went through this panel and 20% of them were active in at least one assay; those are over-represented in the sample as a whole.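 Single-concentration screen, 48 h exposure, 96-well plates. Endpoint: percent growth. Below 10 = active.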 Activity calls are given as the source filed them.

Experiments:
Assay in all cases: NCI-60 one-dose screen, 48 h (100 = growth as untreated, 0 = no growth, -100 = all killed)
Conditions in all cases: 10 µM unless noted
[1] = system: NCI-H23 lung
[2] = system: NCI-H226 lung
[3] = system: NCI-H322M lung
[4] = system: HOP-62 NSCLC
[5] = system: NCI-H460 lung
[6] = system: HOP-92 NSCLC
[7] = system: NCI-H522 lung
[8] = system: A549/ATCC NSCLC
[9] = system: 786-0 renal
[10] = system: COLO 205 colon
[11] = system: DU-145 prostate
[12] = system: K-562 leukemia
[13] = system: MALME-3M melanoma
[14] = system: MDA-MB-231 breast
[15] = system: RXF 393 renal
[16] = system: SF-268 CNS
[17] = system: SF-295 CNS
[18] = system: SF-539 CNS
[19] = system: UACC-257 melanoma
[20] = system: M14 melanoma

Measured: growth

COc1ccc(C(=O)Nc2cccc(C3CCc4c(cc(OC)c(OC)c4OC)O3)c2)cc1 (stereo not drawn)
inactive: [1] 58.9% | [2] 30.1% | [3] 75.9% | [4] 39.8% | [5] 25.7% | [6] 61.3% | [7] 42.7% | [8] 43.4% | [9] 68.7% | [10] 67.9% | [11] 69.9% | [12] 16.8% | [13] 46.2% | [14] 63.1% | [15] 81.1% | [16] 52.7% | [17] 42.2% | [18] 61.3% | [19] 52% | [20] 34.2%

O=S(=O)(NCCCNc1nccc(-c2c(-c3cccc(O)c3)nc3occn23)n1)c1ccc(Cl)cc1
inactive: [1] 94.6% | [2] 108% | [3] 103% | [4] 114% | [5] 92.5% | [6] 96.6% | [7] 87.6% | [8] 90.5% | [9] 102% | [10] 27.7% | [11] 95.4% | [12] 55.6% | [13] 10.7% | [14] 61.8% | [15] 77.9% | [16] 87.4% | [17] 116% | [18] 108% | [19] 12.7% | [20] 24.3%

Cc1ccc(NC(C(=O)c2ccccc2)c2ccccc2)cc1 (stereo not drawn)
inactive: [1] 59.5% | [2] 75.3% | [3] 97.3% | [4] 80.2% | [5] 46.9% | [6] 39.8% | [7] 34.4% | [8] 58% | [9] 75.5% | [10] 41.9% | [11] 58.2% | [12] 46.5% | [14] 72.4% | [15] 95.2% | [16] 68.6% | [17] 53.2% | [18] 78.4% | [19] 10.5% | [20] 77.6%
active: [13] -2.02%

O=S(=O)(NCCNc1nccc(-c2c(-c3cccc(O)c3)nc3occn23)n1)c1ccccc1
active: [13] 2.3%
inactive: [1] 93.5% | [2] 104% | [3] 93.7% | [4] 119% | [5] 80.6% | [6] 80.9% | [7] 77.5% | [8] 78.9% | [9] 93.3% | [10] 34.6% | [11] 97.7% | [12] 68.4% | [14] 66.5% | [15] 90.3% | [16] 85.3% | [17] 96.6% | [18] 105% | [19] 17.7% | [20] 29.4%

COc1cccc(-c2nc3occn3c2-c2ccnc(NCCCNS(=O)(=O)c3ccc(C(F)(F)F)cc3)n2)c1
inactive: [1] 99.3% | [2] 80.5% | [3] 99.4% | [4] 103% | [5] 89.8% | [6] 104% | [7] 86.9% | [8] 89.7% | [9] 86.8% | [10] 70% | [11] 89.2% | [12] 69.8% | [13] 95.8% | [14] 90.1% | [15] 79.6% | [16] 75% | [17] 95.2% | [18] 89.5% | [19] 84.5% | [20] 85.6%

COc1cccc(-c2ccc3c(c2)NC(=O)/C3=C\c2ccc[nH]2)c1
inactive: [1] 31.4% | [2] 50.5% | [3] 45.2% | [4] 62.7% | [5] 11.5% | [6] 93.5% | [7] 10.4% | [8] 57.1% | [9] 48.1% | [10] 30% | [11] 65.7% | [12] 12.4% | [13] 51.9% | [14] 53.4% | [15] 32.2% | [16] 80.8% | [17] 61.8% | [18] 45.4% | [19] 77% | [20] 39.2%

COc1cc(NC(C)CCCNC(=O)CCC(=O)NCCCNCCCCCCCCNCCCNC(=O)CCC(=O)NCCCC(C)Nc2cc(OC)cc3cccnc23)c2ncccc2c1 (stereo not drawn)
inactive: [1] 54.4% | [2] 44.5% | [3] 32.9% | [4] 85.2% | [5] 87.4% | [6] 54.2% | [7] 47.3% | [8] 63% | [9] 92.6% | [10] 14.7% | [11] 66.7% | [12] 45.1% | [13] 40.2% | [14] 44% | [15] 67.9% | [16] 52.2% | [17] 85.5% | [18] 69% | [19] 36.3% | [20] 84.4%

C/C=C(\C)C(=O)NC1=CC[C@@]2(C)C(=CCC3C2CC[C@@]2(C)C3CC[C@@H]2C(C)N(C)C)C1=O (stereo partly drawn)
active: [10] -8.4% | [13] -42.9% | [18] -49% | [19] 2.46%
inactive: [1] 39.2% | [2] 89.6% | [3] 36.9% | [4] 46.4% | [5] 17.4% | [6] 40.6% | [7] 77.9% | [8] 60.8% | [9] 44.2% | [11] 64.6% | [14] 34.8% | [15] 10.7% | [16] 10.4% | [17] 31.7%
